In PubChem BioAssay (NCI):
About 83,000 compounds went through this panel and 20% of them were active in at least one assay; those are over-represented in the sample as a whole.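 Plates (96-well) were seeded with cells, treated with compound at one concentration, and incubated for 48 hours before percent growth was determined.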 A number with no mark means an inactive call. Active and inactive are the calls of the source. The calls were made as follows: active = growth percent below 10; inactive = the rest.

System: HL-60(TB) leukemia
Experiment: NCI-60 one-dose screen, 48 h (100 = growth as untreated, 0 = no growth, -100 = all killed)
Details: 10 µM unless noted

Structure (SMILES)	growth
O=C(Nc1ncc(Cc2cc(Cl)ccc2Cl)s1)c1cccs1	86.1%
COc1ccc(-c2nc(Nc3ccc(-c4nc5ccccc5[nH]4)cc3)nc(N3CCOCC3)n2)cc1	-46% (active)
CC(C)(CO)N(CCO)CCO	103%
CN(C)CC(C)(C)C(=O)/C=C/c1ccccc1	-15.3% [25 µM] (active)
COc1cc(/C=C/c2cc(/C=C/c3ccc(O)c(OC)c3)nc(N)n2)ccc1O	3.67% (active)
COC(=O)CC[C@@H](C)[C@H]1CC[C@H]2C3CC[C@@H]4C[C@@H]5CC[C@]4(C)[C@@]3(O5)[C@H](Br)[C@@H](Br)[C@]12C (some centres undefined)	81.2%
CCOC(=O)c1c(C)oc2ncnc(Nc3ccc(C(=O)NCCc4ccccc4)cc3)c12	87.7%
Cc1ccc(S(=O)(=O)N2CCCN(c3nc(-c4ccccc4)nc4nc(-c5ccccc5)oc34)CC2)cc1	110%
CCn1cc(-c2[nH]c(=S)ncc2-c2ccc(Cl)cc2)c(-c2ccc(Br)cc2)n1	117%
CCN1C(=O)N(CC)C2Nn3c(s/c(=C4\C(=O)N(C(C)C)c5ccccc54)c3=O)=NC21 (centres undefined)	6.28% (active)
COc1ccc(/C=C2\CCCC3=C2NC(N)=NC3c2ccc(OC)c(OC)c2)cc1OC (centres undefined)	42.4%
Nc1nc(Nc2ccccc2)c2ncn(Cc3ccc4c(c3)OCO4)c2n1	25.1%
COc1cc2c(cc1OCCCN1CCN(CCCOc3cc4c(cc3OC)C(=O)N3CC(F)(F)C[C@H]3C=N4)CC1)N=C[C@@H]1CC(F)(F)CN1C2=O	15.7%
Clc1ccc([C@@H]2C[C@@H]3Cc4cc(Br)c5ccccc5c4N2O3)c(Cl)c1	54.3%
O=C(CCNNC(=O)c1ccncc1)NCc1ccccc1	70.1%
CN(C)c1ccc(N=C2C=CC(=O)c3ccccc32)cc1	82.2%
Cc1c2cnccc2c(C)c2c1c1cc(C3OCCCO3)ccc1n2C	-4.04% (active)
COc1ccc(C2NC(=O)C(C#N)c3c2sc2c(F)cccc32)c(OC)c1 (centres undefined)	56.9%
Cc1onc(-c2c(F)cccc2Cl)c1-c1ncc(-c2ccc(Cl)cc2)o1	36.4%
COC(=O)c1ccc(Cn2cnc3c(N)ncnc32)cc1	67.6%
COc1cc2c(cc1OCCCN1CCN(c3ncnc4ccccc34)CC1)N=CC1CCCN1C2=O (centres undefined)	-53.2% (active)
S=c1[nH]nc(-c2cc3ccc2CCc2ccc(cc2)CC3)n1C1CC1	106%
O=C(Nc1ccc(-c2ccc3c(c2)NC(=O)/C3=C\c2ccc[nH]2)cc1)NC1CC1	98.3%
CCN(CC)CCOc1ccccc1-n1c(C)ccc1-c1ccccc1	22.4%
